Experimental data taken from PubChem BioAssay (EPA / NIEHS).
Inconclusive results are not listed. The source made the active and inactive calls. Rule for the calls, unless noted: active = hit-call score of the fitted dose curve at least 0.9, where 1 is the maximum; inactive = score below 0.9.

Tests used:
[1] = molecular target: Myc proto-oncogene protein (Homo sapiens) (UniProt P01106); experiment: ATG_Myc_CIS: Attagene CIS-FACTORIAL HepG2 Assay for human Myelocytomatosis (Myc) Proto-Oncogene Transcription Factor (AID 2282990); conditions: HepG2, Attagene cis-reporter transcription factor activity; actives raise or lower the signal
Chain of Myc proto-oncogene protein (Homo sapiens) (P01106 whole entry, looked up): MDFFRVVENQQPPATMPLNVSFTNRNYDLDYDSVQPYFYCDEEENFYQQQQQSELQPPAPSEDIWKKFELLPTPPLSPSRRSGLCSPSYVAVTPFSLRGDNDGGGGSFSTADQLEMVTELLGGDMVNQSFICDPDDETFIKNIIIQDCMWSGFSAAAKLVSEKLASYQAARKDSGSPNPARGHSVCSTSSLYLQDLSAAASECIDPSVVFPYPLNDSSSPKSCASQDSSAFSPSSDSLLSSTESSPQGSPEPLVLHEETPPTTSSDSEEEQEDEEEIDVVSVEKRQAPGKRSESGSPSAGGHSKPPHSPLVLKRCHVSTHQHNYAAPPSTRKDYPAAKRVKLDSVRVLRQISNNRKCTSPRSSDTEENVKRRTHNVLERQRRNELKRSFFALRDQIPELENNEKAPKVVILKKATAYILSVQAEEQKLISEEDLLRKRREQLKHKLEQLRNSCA
Procedure, shortened: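 HepG2, transient MRTU transfection (cis promoters, endogenous TFs); 24 h dosing; TriZol RNA → oligo(dT) RT → PCR → 6-FAM primer extension → HpaI cut → CE. Bidirectional fit vs DMSO.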

[2] = ATG_NF_kB_CIS: Attagene CIS-FACTORIAL HepG2 Assay for human Nuclear Factor Kappa B (NF-kB) (AID 2282991); conditions: HepG2 Attagene cis-factorial NF-kB reporter mRNA; actives raise or lower the signal
Procedure, shortened: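 Transient MRTU transfection of human HepG2 liver cells → 24 h chemical exposure → total RNA, oligo(dT) RT → PCR, 6-FAM primer extension, HpaI digest 2 h 37 C → CE fragment analysis. Bidirectional fitting, DMSO negative control.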

[3] = ATG_NRF2_ARE_CIS: Attagene CIS-FACTORIAL HepG2 Assay for human Nuclear Factor Erythroid 2 Related Factor 2 (NFR2) response to Antioxidant Response Elements (ARE) (AID 2282992); conditions: HepG2 Attagene ARE/NRF2 reporter, transcription factor activity; actives raise or lower the signal;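 for AC50: reporter mRNA level measured by RT-PCR and capillary electrophoresis fluorescence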
Procedure, shortened: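 HepG2 cells transiently transfected with multiplexed cis-regulated reporter transcription units measure endogenous transcription factor activity. Reporter mRNA at 24 h is quantified by RT-PCR, fluorescent labelling and capillary electrophoresis, with bidirectional fitting relative to DMSO.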

[4] = ATG_Oct_MLP_CIS: Attagene CIS-FACTORIAL HepG2 Assay for human Octamer-Binding Transcription Factor (Oct) (AID 2282993); conditions: HepG2 Attagene cis-factorial Oct reporter, mRNA; actives raise or lower the signal
Procedure, shortened: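 After 24 h compound exposure, transfected HepG2 cells were lysed for total RNA; reporter-specific cDNA was PCR-amplified, fluorescently labelled and sized by capillary electrophoresis. Bidirectional curve fitting used DMSO as baseline.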

[5] = molecular target: Cellular tumor antigen p53 (Homo sapiens) (UniProt P04637); experiment: ATG_p53_CIS: Attagene CIS-FACTORIAL HepG2 Assay for human p53 Transcription Factor (AID 2282994); conditions: HepG2 p53 cis-element reporter, Attagene mRNA; actives raise or lower the signal
Chain of Cellular tumor antigen p53 (Homo sapiens) (P04637 whole entry, looked up): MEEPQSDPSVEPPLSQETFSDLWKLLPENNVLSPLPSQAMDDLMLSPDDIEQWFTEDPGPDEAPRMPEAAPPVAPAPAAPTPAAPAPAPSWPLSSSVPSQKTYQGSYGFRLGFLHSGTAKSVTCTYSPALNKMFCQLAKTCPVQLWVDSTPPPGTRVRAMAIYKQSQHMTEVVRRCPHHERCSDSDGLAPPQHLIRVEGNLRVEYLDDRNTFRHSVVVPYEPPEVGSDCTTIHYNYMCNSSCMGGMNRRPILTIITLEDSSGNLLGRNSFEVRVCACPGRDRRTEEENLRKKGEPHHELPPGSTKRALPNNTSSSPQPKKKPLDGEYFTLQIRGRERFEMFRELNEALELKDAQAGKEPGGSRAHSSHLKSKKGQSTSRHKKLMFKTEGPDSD
Procedure, shortened: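 HepG2 cells transiently transfected with multiplexed cis-regulated reporter transcription units read endogenous TF activity. After 24 h compound exposure, reporter mRNA was quantified by RT-PCR, fluorescent labelling, HpaI digestion and capillary electrophoresis; bidirectional fits versus DMSO baseline.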

[6] = molecular target: human Peroxisome Proliferator-activated Receptor alpha (PPARa), PPARA (gene 5465) (UniProt Q07869); experiment: ATG_PPARa_TRANS: Attagene TRANS-FACTORIAL HepG2 Assay for human Peroxisome Proliferator-activated Receptor alpha (PPARa) (AID 2283001; active = hit-call score of the fitted dose curve at least 0.9, where 1 is the maximum;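 for AC50: potency for gain of reporter signal over DMSO so agonist or activator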)
Chain of human Peroxisome Proliferator-activated Receptor alpha (PPARa), PPARA (gene 5465) (Q07869 whole entry, looked up, the tested form may be a part): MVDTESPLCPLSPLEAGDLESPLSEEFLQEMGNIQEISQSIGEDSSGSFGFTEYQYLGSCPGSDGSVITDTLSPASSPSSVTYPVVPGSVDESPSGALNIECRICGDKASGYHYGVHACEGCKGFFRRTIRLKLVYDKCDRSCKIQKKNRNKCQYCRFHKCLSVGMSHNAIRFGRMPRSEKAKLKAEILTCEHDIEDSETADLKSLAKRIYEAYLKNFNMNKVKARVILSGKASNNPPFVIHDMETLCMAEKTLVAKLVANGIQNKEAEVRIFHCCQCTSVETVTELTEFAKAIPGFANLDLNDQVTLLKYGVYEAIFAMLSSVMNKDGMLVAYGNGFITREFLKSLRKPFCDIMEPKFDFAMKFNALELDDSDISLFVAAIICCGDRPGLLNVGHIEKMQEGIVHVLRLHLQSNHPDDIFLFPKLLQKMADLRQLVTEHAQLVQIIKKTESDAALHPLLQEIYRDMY
Procedure, shortened: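 Read-out is fluorescence of reporter cDNA fragments resolved by capillary electrophoresis after RT-PCR. Human HepG2 liver cells carried transfected PPARa-Gal4 chimera and GAL4-UAS reporter units, treated 24 h; activity scored as increase over DMSO.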

[7] = molecular target: Peroxisome proliferator-activated receptor gamma (Homo sapiens) (UniProt P37231); experiment: ATG_PPARg_TRANS: Attagene TRANS-FACTORIAL HepG2 Assay for human Peroxisome Proliferator-activated Receptor-gamma (PPARg) (AID 2283007; active = hit-call score of the fitted dose curve at least 0.9, where 1 is the maximum)
Chain of Peroxisome proliferator-activated receptor gamma (Homo sapiens) (P37231 whole entry, looked up, the tested form may be a part): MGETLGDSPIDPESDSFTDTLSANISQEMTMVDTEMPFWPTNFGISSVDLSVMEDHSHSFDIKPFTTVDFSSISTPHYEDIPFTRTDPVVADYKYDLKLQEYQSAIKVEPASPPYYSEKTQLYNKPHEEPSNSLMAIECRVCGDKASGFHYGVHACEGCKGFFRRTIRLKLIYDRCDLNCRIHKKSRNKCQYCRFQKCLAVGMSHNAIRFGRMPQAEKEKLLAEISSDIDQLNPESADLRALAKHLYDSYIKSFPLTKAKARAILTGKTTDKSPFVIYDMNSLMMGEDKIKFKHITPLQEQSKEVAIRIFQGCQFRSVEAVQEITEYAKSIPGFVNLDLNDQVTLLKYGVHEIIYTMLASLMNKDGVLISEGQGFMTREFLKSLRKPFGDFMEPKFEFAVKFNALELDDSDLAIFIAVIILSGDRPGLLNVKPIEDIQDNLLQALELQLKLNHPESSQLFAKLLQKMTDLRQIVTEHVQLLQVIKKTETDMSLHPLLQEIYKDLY
Procedure, shortened: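 Transient transfection of HepG2 with GAL4-UAS-driven reporter units; chemical dosing 24 h; total RNA → oligo(dT) RT → PCR with reporter primers → 6-FAM primer extension → HpaI digest 2 h 37 C → capillary electrophoresis. Positive direction vs DMSO.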

[8] = molecular target: Nuclear receptor subfamily 1 group I member 2 (Homo sapiens) (UniProt O75469); experiment: ATG_PXR_TRANS: Attagene TRANS-FACTORIAL HepG2 Assay for human Pregnane X Receptor (PXR) (AID 2283008; active = hit-call score of the fitted dose curve at least 0.9, where 1 is the maximum)
Chain of Nuclear receptor subfamily 1 group I member 2 (Homo sapiens) (O75469 whole entry, looked up, the tested form may be a part): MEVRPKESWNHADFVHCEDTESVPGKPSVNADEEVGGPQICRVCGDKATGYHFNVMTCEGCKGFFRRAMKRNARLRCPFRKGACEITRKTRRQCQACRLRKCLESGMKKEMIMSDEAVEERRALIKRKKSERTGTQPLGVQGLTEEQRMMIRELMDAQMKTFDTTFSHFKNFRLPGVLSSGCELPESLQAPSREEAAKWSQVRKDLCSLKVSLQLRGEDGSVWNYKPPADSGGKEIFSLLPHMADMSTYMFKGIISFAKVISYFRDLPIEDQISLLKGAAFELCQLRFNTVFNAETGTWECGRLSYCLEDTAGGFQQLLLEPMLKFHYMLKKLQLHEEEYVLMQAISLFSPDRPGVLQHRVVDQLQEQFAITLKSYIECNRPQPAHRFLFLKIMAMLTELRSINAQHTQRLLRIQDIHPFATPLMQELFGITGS
Procedure, shortened: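 HepG2 cells transiently transfected with multiple reporter units, here a PXR-GAL4 chimera driving a GAL4-UAS reporter; 24 h compound exposure. Reporter mRNA measured by RT-PCR, FAM labelling and capillary electrophoresis; gain of signal fitted against DMSO baseline.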

[9] = molecular target: human RAR-related Orphan Receptor beta (RORb), RORB (gene 6096) (UniProt Q92753); experiment: ATG_RORb_TRANS: Attagene TRANS-FACTORIAL HepG2 Assay for human RAR-related Orphan Receptor beta (RORb) (AID 2283010; active = hit-call score of the fitted dose curve at least 0.9, where 1 is the maximum)
Chain of human RAR-related Orphan Receptor beta (RORb), RORB (gene 6096) (Q92753 whole entry, looked up, the tested form may be a part): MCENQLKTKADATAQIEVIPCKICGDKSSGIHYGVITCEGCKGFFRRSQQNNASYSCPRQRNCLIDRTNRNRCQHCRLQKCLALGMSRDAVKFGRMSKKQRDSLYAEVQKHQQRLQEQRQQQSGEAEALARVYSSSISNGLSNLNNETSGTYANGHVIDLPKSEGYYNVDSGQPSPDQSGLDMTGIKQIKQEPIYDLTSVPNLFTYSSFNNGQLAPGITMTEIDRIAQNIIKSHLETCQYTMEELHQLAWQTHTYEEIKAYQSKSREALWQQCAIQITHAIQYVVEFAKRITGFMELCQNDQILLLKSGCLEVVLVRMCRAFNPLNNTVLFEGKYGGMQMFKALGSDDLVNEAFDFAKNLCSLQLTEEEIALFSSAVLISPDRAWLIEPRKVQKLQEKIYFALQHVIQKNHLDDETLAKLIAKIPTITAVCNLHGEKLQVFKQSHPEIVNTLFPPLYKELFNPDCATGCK
Procedure, shortened: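 HepG2 cells transiently transfected with GAL4-UAS reporter units expressing chimeric NR-Gal4 protein; reporter mRNA measured 24 h after dosing by RT-PCR, 6-FAM labelling and capillary electrophoresis. Gain-of-signal fitted relative to DMSO baseline.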

[10] = molecular target: human Peroxisome Proliferator-activated Receptor delta (PPARd), PPARD (gene 5467) (UniProt Q03181); experiment: ATG_PPARd_TRANS: Attagene TRANS-FACTORIAL HepG2 Assay for human Peroxisome Proliferator-activated Receptor delta (PPARd) (AID 2283002; active = hit-call score of the fitted dose curve at least 0.9, where 1 is the maximum)
Chain of human Peroxisome Proliferator-activated Receptor delta (PPARd), PPARD (gene 5467) (Q03181 whole entry, looked up, the tested form may be a part): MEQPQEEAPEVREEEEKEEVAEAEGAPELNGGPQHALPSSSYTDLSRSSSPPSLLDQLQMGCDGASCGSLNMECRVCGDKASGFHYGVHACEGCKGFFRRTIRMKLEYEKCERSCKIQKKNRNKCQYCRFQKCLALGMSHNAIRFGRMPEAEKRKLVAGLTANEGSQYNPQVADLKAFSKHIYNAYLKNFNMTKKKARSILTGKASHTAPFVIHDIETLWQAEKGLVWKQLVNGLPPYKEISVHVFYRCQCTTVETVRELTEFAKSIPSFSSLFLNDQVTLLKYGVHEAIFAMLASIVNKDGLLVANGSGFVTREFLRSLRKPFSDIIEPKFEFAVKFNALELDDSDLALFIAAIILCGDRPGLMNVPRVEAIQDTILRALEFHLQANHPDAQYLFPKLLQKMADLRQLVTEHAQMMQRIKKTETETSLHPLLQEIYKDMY
Procedure, shortened: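 Transient HepG2 transfection (multiple GAL4-UAS RTUs, chimeric receptor-Gal4); 24 h dosing; total RNA → oligo(dT) RT → PCR → 6-FAM primer extension → HpaI cut → CE. Positive direction vs DMSO.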

[11] = molecular target: human Retinoic Acid Receptor beta (RARb), RARB (gene 5915) (UniProt P10826); experiment: ATG_RARb_TRANS: Attagene TRANS-FACTORIAL HepG2 Assay for human Retinoic Acid Receptor beta (AID 2283004; active = hit-call score of the fitted dose curve at least 0.9, where 1 is the maximum)
Chain of human Retinoic Acid Receptor beta (RARb), RARB (gene 5915) (P10826 whole entry, looked up, the tested form may be a part): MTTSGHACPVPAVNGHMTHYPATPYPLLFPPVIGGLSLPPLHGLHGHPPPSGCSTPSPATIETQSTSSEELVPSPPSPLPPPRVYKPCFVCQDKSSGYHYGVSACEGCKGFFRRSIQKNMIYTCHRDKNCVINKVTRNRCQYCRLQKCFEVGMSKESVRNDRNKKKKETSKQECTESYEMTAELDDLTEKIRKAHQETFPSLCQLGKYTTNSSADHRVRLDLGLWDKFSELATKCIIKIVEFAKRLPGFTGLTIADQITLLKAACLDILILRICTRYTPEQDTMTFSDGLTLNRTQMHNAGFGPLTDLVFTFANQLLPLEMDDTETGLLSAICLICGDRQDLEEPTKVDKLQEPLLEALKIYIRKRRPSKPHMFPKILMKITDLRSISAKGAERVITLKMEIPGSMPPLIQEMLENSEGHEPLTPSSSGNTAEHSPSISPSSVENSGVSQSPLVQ
Procedure, shortened: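 Fluorescent capillary-electrophoresis detection of GAL4-UAS reporter mRNA defines the endpoint, with induction over DMSO-treated wells scored as activity. Transiently transfected human hepatoma HepG2 cells expressing exogenous NR–Gal4 proteins are exposed to test chemicals for 24 h.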

[12] = molecular target: Retinoic acid receptor alpha (Homo sapiens) (UniProt P10276); experiment: ATG_RARa_TRANS: Attagene TRANS-FACTORIAL HepG2 Assay for human Retinoic Acid Receptor alpha (RARa) (AID 2283005; active = hit-call score of the fitted dose curve at least 0.9, where 1 is the maximum)
Chain of Retinoic acid receptor alpha (Homo sapiens) (P10276 whole entry, looked up, the tested form may be a part): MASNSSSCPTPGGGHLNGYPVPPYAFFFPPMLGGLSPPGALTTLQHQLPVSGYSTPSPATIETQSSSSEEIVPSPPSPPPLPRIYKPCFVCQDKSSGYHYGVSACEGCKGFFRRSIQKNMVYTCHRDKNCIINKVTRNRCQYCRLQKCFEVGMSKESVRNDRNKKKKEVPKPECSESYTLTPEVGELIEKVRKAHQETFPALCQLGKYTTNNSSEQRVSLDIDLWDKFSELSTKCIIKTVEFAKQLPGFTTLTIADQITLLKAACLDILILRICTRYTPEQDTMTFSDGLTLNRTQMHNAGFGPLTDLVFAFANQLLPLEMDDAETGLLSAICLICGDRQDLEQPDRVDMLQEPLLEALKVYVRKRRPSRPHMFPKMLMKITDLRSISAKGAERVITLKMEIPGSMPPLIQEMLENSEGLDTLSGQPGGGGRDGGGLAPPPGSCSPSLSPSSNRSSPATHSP
Procedure, shortened: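 Reporter transcripts, measured by RT-PCR with fluorescent labeling and capillary electrophoresis after 24 h dosing, reflect activity of an exogenous human RARa–GAL4 fusion in transiently transfected HepG2. Fitted for increase relative to DMSO.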

[13] = molecular target: human RAR-related Orphan Receptor gamma (RORg), RORC (gene 6097) (UniProt P51449); experiment: ATG_RORg_TRANS: Attagene TRANS-FACTORIAL HepG2 Assay for human RAR-related Orphan Receptor gamma (RORg) (AID 2283011; active = hit-call score of the fitted dose curve at least 0.9, where 1 is the maximum)
Chain of human RAR-related Orphan Receptor gamma (RORg), RORC (gene 6097) (P51449 whole entry, looked up, the tested form may be a part): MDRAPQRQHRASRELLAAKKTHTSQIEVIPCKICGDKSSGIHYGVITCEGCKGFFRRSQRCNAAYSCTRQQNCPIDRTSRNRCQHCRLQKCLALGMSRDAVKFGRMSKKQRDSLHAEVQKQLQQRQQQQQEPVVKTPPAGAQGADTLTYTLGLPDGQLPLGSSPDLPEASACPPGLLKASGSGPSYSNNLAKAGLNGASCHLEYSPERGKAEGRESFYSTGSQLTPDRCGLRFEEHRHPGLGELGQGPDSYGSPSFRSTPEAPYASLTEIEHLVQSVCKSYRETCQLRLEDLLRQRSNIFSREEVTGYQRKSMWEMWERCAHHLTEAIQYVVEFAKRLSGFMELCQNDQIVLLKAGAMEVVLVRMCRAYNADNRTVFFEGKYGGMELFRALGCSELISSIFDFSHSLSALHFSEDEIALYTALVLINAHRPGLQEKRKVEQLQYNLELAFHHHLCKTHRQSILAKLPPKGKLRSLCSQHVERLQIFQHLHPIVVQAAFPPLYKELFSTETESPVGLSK
Procedure, shortened: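 Chimeric RORg-Gal4 transactivation in transfected HepG2; 24 h exposure; RT-PCR/capillary electrophoresis readout of reporter mRNA, DMSO baseline.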

[14] = molecular target: human Retinoic Acid Receptor gamma (RARg), RARG (gene 5916) (UniProt P13631); experiment: ATG_RARg_TRANS: Attagene TRANS-FACTORIAL HepG2 Assay for human Retinoic Acid Receptor gamma (RARg) (AID 2283009; active = hit-call score of the fitted dose curve at least 0.9, where 1 is the maximum)
Procedure, shortened: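 HepG2 transiently transfected with GAL4-UAS reporter units and chimeric NR-Gal4 constructs; 24 h compound exposure. Reporter mRNA quantified by RT-PCR, FAM labeling, HpaI digestion and capillary electrophoresis; gain-of-signal versus DMSO.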

## OCC(c1ccc(Cl)cc1)c1ccc(Cl)cc1
[1]
  outcome: inactive
[2]
  outcome: inactive
[3]
  AC50: 43.6 µM (active)
[4]
  AC50: 57.9 µM (active)
[5]
  outcome: inactive
[6]
  AC50: 55 µM (active)
[7]
  AC50: 39.2 µM (active)
[8]
  AC50: 20.1 µM (active)

## CCCCCCCCBr
[1]
  outcome: inactive
[2]
  outcome: inactive
[3]
  outcome: inactive
[4]
  outcome: inactive
[5]
  outcome: inactive
[6]
  outcome: inactive
[7]
  outcome: inactive

## Clc1cnc(Oc2ccc(Oc3ncc(Cl)cc3Cl)cc2)c(Cl)c1
[1]
  outcome: inactive
[2]
  outcome: inactive
[3]
  outcome: inactive
[4]
  outcome: inactive
[5]
  outcome: inactive
[6]
  outcome: inactive
[7]
  AC50: 16.7 µM (active)
[8]
  AC50: 7.48 µM (active)
[9]
  outcome: inactive

## COC(=O)Nc1cccc(OC(=O)Nc2cccc(C)c2)c1
[1]
  outcome: inactive
[2]
  outcome: inactive
[3]
  outcome: inactive
[4]
  outcome: inactive
[5]
  outcome: inactive
[10]
  outcome: inactive
[7]
  outcome: inactive
[8]
  outcome: inactive
[9]
  outcome: inactive

## CCC[CH2][Sn]([Cl])([Cl])[CH2]CCC
[1]
  outcome: inactive
[2]
  AC50: 1.99 µM (active)
[3]
  AC50: 0.315 µM (active)
[4]
  AC50: 0.949 µM (active)
[5]
  outcome: inactive
[10]
  outcome: inactive
[7]
  AC50: 0.73 µM (active)

## C=CCOC(N)=O
[1]
  outcome: inactive
[2]
  outcome: inactive
[3]
  outcome: inactive
[4]
  outcome: inactive
[5]
  outcome: inactive
[10]
  outcome: inactive
[11]
  outcome: inactive
[12]
  outcome: inactive
[7]
  outcome: inactive
[13]
  outcome: inactive

## CC(F)(F)CC(F)(F)F
[1]
  outcome: inactive
[2]
  outcome: inactive
[3]
  outcome: inactive
[4]
  outcome: inactive
[5]
  outcome: inactive
[10]
  outcome: inactive
[7]
  outcome: inactive
[8]
  outcome: inactive
[14]
  outcome: inactive

## CC(=O)C(F)(F)C(F)(F)F
[1]
  outcome: inactive
[2]
  outcome: inactive
[3]
  outcome: inactive
[4]
  outcome: inactive
[5]
  outcome: inactive
[10]
  outcome: inactive
[7]
  outcome: inactive
[8]
  outcome: inactive

## COP(=S)(OC)Oc1cc(Cl)c(I)cc1Cl
[1]
  outcome: inactive
[2]
  AC50: 55.6 µM (active)
[3]
  AC50: 8.28 µM (active)
[4]
  AC50: 30.7 µM (active)
[5]
  AC50: 52.6 µM (active)
[10]
  outcome: inactive
[7]
  AC50: 28.3 µM (active)
[8]
  AC50: 21.8 µM (active)

## CCCCS(=O)(=O)Cl
[1]
  outcome: inactive
[2]
  outcome: inactive
[3]
  outcome: inactive
[4]
  outcome: inactive
[5]
  outcome: inactive
[10]
  outcome: inactive
[8]
  outcome: inactive
[9]
  outcome: inactive
[13]
  outcome: inactive

## C=CC(=O)[O][Sn]([CH2]CCC)([CH2]CCC)[CH2]CCC
[1]
  outcome: inactive
[2]
  outcome: inactive
[3]
  AC50: 0.111 µM (active)
[4]
  AC50: 0.348 µM (active)
[5]
  outcome: inactive
[10]
  outcome: inactive
[7]
  AC50: 0.0934 µM (active)
[8]
  AC50: 0.237 µM (active)

## CNC(=O)O/N=C/C(C)(C)S(C)(=O)=O
[1]
  outcome: inactive
[2]
  outcome: inactive
[3]
  outcome: inactive
[4]
  outcome: inactive
[5]
  outcome: inactive
[6]
  outcome: inactive
[9]
  outcome: inactive

## OC(c1ccc(Cl)cc1)(c1ccc(Cl)cc1)c1cccnc1
[1]
  outcome: inactive
[2]
  outcome: inactive
[3]
  AC50: 11.1 µM (active)
[4]
  outcome: inactive
[5]
  outcome: inactive
[10]
  outcome: inactive
[7]
  outcome: inactive
[8]
  outcome: inactive

## N#Cc1ccccc1N
[1]
  outcome: inactive
[2]
  outcome: inactive
[3]
  outcome: inactive
[4]
  outcome: inactive
[5]
  outcome: inactive
[11]
  outcome: inactive
[12]
  outcome: inactive
[8]
  outcome: inactive
[9]
  outcome: inactive
[13]
  outcome: inactive
